Here are results for 18 compounds from PubChem BioAssay (Tox21).

Records with an inconclusive call do not appear. Activity calls are given as the source filed them. The call rests on the fitted dose curve.
On the % scale 0 is the no-effect control and ±100 the full control effect.

This test can be described thus: qHTS assay to identify small molecule agonists of the NFkB signaling pathway - cell viability counter screen (AID 1159515). Further: nearly all actives have a fitted effect of over 55% in size. Conditions: NFkB-bla ME-180 viability, CellTiter-Glo luminescence, 5 h; series mostly up to 61 µM; activity, negative = cytotoxic: at the top concentration. The gist of the method: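 Tox21 library compounds were tested for cytotoxicity against NFkB-bla ME-180 cells during a 5 hr exposure at 37 C. CellTiter-Glo luminescence served as the viability read-out.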
For orientation: qHTS replaces the single test concentration by a dilution series.
`CC(COc1ccc(C(C)(C)C)cc1)OS(=O)OCCCl` (stereo not drawn): the “activity, negative = cytotoxic” value was -2.67% [at 78.8 µM] (inactive). As for `Cc1ccc(Nc2nccc(N(C)c3ccc4c(C)n(C)nc4c3)n2)cc1S(N)(=O)=O`, the “activity, negative = cytotoxic” value is 8.9% (inactive). For the compound `CN(C)CCOC1=Cc2ccccc2Sc2ccc(Cl)cc21`, the “activity, negative = cytotoxic” value was -1.27% (inactive). The value for `CCOCCn1c(C2CCN(CCc3ccc(C(C)(C)C(=O)O)cc3)CC2)nc2ccccc21` was -0.539% (inactive); that for `CCCC(=O)O[C@]1(C(=O)COC(=O)CC)CC[C@H]2[C@@H]3CCC4=CC(=O)CC[C@]4(C)[C@H]3[C@@H](O)C[C@@]21C` was 3.21% [at 28.5 µM] (inactive). Regarding `Oc1ccc(Nc2ccccc2)cc1`, the “activity, negative = cytotoxic” value is 0.421% (inactive). With `O=C(O)c1ccccc1NCCc1ccccc1`, the “activity, negative = cytotoxic” value was 9.92% (inactive). Turning to `CCC(C)(C)C1CCC(O)CC1` (stereo not drawn), the “activity, negative = cytotoxic” value was 5.71% (inactive). For the compound `O=C(N[C@@H](c1ccccc1)[C@@H]1CCCCN1)c1cccc(C(F)(F)F)c1Cl`, the “activity, negative = cytotoxic” value was -0.802% (inactive).

For the compound `COC(=O)CC(=O)C(C)(C)C`, the “activity, negative = cytotoxic” value is 0.0847% (inactive). The value for `CC(=O)[C@H]1CC[C@H]2[C@@H]3C[C@H](C)C4=CC(=O)CC[C@]4(C)[C@H]3[C@@H](O)C[C@]12C` was -0.162% (inactive). In the case of `Fc1ccccc1[C@@H](F)COC1CCC(Nc2ncnc3[nH]ncc23)CC1` (stereo partly drawn), the “activity, negative = cytotoxic” value is -2.41% (inactive).

On to `COCc1c(C(C)C)nc(C(C)C)c(/C=C/[C@@H](O)C[C@@H](O)CC(=O)O)c1-c1ccc(F)cc1`, for which the “activity, negative = cytotoxic” value was -1.74% (inactive). For `CCNC(=O)N1CCN(CCCC(c2ccc(F)cc2)c2ccc(F)cc2)CC1`, the “activity, negative = cytotoxic” value is 10.9% (inactive). Turning to `O=C(Nc1ccccc1)Nc1ccccc1`, the “activity, negative = cytotoxic” value is -2.82% [at 78.8 µM] (inactive).

In the case of `c1cc[c]([Bi]([c]2ccccc2)[c]2ccccc2)cc1`, the “activity, negative = cytotoxic” value is 11.8% (inactive). For `CCOC(=O)N1CCC(n2c(=O)[nH]c3cc(Cl)ccc32)CC1`, the “activity, negative = cytotoxic” value was -5.45% (inactive). Turning to `CCn1cc(C(=O)O)c(=O)c2cc(F)c(N3CCNCC3)nc21`, the “activity, negative = cytotoxic” value was -1.53% (inactive).
